According to ChEMBL document CHEMBL3988442, “University of Dundee, Small-Polar-MMV Screening Library” (2021):

Biological target: T1, Arginase-2, mitochondrial (Homo sapiens) (UniProt P78540)
T1 sequence (whole entry): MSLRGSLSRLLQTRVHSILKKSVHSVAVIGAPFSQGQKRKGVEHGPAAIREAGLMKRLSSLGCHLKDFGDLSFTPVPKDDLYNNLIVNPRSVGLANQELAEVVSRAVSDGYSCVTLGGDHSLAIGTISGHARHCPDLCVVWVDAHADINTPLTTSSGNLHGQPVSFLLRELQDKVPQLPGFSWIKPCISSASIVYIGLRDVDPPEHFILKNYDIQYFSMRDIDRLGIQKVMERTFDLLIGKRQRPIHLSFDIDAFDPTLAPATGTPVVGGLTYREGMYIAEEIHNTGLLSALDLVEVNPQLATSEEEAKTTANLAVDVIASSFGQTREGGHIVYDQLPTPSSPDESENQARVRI
Test: in vitro enzyme assay to detect the production of urea directly proportional to the activity of Arginase II
Assay type: functional
Parameters: scale not given: in the data most compounds retested in dose-response had high values
Settings: 30 µM

SMILES	Percent Effect [%]
c1ccc(OC2COC3(CCN(Cc4ccccn4)CC3)C2)cc1 (stereo not given)	0.54
COc1ccccc1Oc1ncccc1CNC(=O)[C@@H](N)[C@@H](C)O	3.78
CC1=Nc2c(c(=O)[nH]n2C2CCOCC2)C(c2cccc(O)c2)S1 (stereo not given)	2.7
CNC(=O)[C@H]1C[C@@H]2CN(C(=O)c3ccoc3)C[C@@H]2N1S(C)(=O)=O	10.3
Cc1cc(CN(Cc2ccccc2)CC(O)c2cccs2)on1 (stereo not given)	3.78
OC(CN(Cc1ccccc1)Cc1ccccn1)c1cccs1 (stereo not given)	11.3
CN(Cc1cccnc1)C1CC2(CCN(Cc3ccccn3)CC2)C1	2.7
Cc1cc(C)cc(OCC(O)CN2CCN(c3nccs3)CC2)c1 (stereo not given)	4.87
O=C(NCC1CC1)[C@@H]1CCO[C@@H]2CCN(CCc3ccccc3)C[C@H]21	1.62
Cc1noc(CNC(=O)N2CCN(c3nc(C)c(C)s3)CC2)n1	5.95
CN(C)c1ncccc1NC(=O)C1CN(Cc2ccccc2)CCO1 (stereo not given)	-8.11
COc1ccc2c(c1)OCC(CNC(=O)c1cc[nH]c1C)C2 (stereo not given)	8.11
CNC(=O)[C@H]1C[C@@H]2CN(C(=O)c3ccc(C)o3)C[C@@H]2N1S(C)(=O)=O	1.62
CC1=Nc2c(c(=O)[nH]n2C2CCCCC2)C(c2ccc(C(=O)O)cc2)S1 (stereo not given)	5.95
O=C(NC1CC1)[C@@H]1CCO[C@@H]2CCN(CCc3ccccc3)C[C@@H]21	10.3
CN(Cc1ccccn1)C1CC2(CCN(Cc3ccccn3)CC2)C1	-16.8
Cc1ccoc1CNCc1nnc2n1CC(C(F)(F)F)CC2 (stereo not given)	3.78
Cc1cc(C(=O)N2CCCC(c3nccn3Cc3cscn3)C2)on1 (stereo not given)	9.19
CCC(C(=O)NCc1ccncc1)N(c1cccc(Cl)c1)S(C)(=O)=O (stereo not given)	-13.5
Fc1ccc(CNCc2nnc3n2CC(C(F)(F)F)CC3)cc1 (stereo not given)	-13.5

SMILES	Percent Effect [%]
CN(Cc1ccco1)[C@@H]1CN(Cc2cnn(C)c2)[C@@H]2CCCO[C@H]12	2.7
CC(C)c1ncc(CN2CCOC(C(=O)Nc3ccccc3)C2)cn1 (stereo not given)	3.78
CC(C)NC(=O)[C@]12COC[C@H]1CN(Cc1cnn(C)c1)C2	-13.5
CC(C)N(C)C(=O)c1coc(CN2CCN(c3ccccc3F)CC2)n1	7.03
COc1ccc(C2SC(C)=Nc3c2c(=O)[nH]n3C2CCCC2)cc1O (stereo not given)	2.7
COc1ccc(C(=O)N(CCC#N)Cc2ccccn2)cc1	1.62
O=C(c1coc(CN2CCN(c3ccccc3F)CC2)n1)N1CCCC1	3.78
COc1ccc(C(=O)N2C[C@@H](C(=O)O)[C@H](c3ccccc3)C2)c(C)c1	-7.03
O=C(O)C(c1ccc(Cl)c(F)c1)N1CCN(Cc2ccccn2)CC1 (stereo not given)	5.95
Cc1cc(F)c(C(C(=O)O)N2CCN(Cc3ccccn3)CC2)cc1Cl (stereo not given)	5.95
CN(C)C(=O)CN1CCCC(c2cncc(-c3cccc(Cl)c3)n2)C1 (stereo not given)	1.62
CN1CCC(c2cncc(-c3cccc(Cl)c3)n2)CC1	4.87
CCc1nc(C)c(C(=O)NCC2COc3cc(OC)ccc3C2)o1 (stereo not given)	5.95
Cc1cccc(NC2CCc3c2[nH]c(=O)n(C2CCCCC2)c3=O)c1C (stereo not given)	-0.54
Cc1nc(NCC2CC2)nc2c1COCC21CCN(C(=O)C(C)(C)C)C1 (stereo not given)	8.11
COc1ccc2c(c1)OCC(CNC(=O)c1cnc(O)cn1)C2 (stereo not given)	10.3
CCC(C(=O)NCc1ccncc1)N(c1ccccc1)S(C)(=O)=O (stereo not given)	5.95
CC(C)(C)n1cc(NC(=O)C2CN(Cc3ccccc3)CCO2)cn1 (stereo not given)	0.54
O=C(Cn1nc2c(cc1=O)CCCC2)NC(Cc1ccccc1)C(=O)O (stereo not given)	-13.5
Cc1nn(CCO)c(C)c1CNC1CCOc2ccccc21 (stereo not given)	-9.19
